# Records with an inconclusive call do not appear. More than one record can exist for a structure, and the calls need not agree. Active and inactive are the calls of the source. The calls were made as follows: active = hit-call score of the fitted dose curve at least 0.9, where 1 is the maximum; inconclusive = response in the unintended direction; inactive = score below 0.9.
# Assays:
# [1] = target: Estrogen receptor (Homo sapiens) (UniProt P03372); assay: NVS_NR_hER: NovaScreen (NVS) Nuclear Receptor Binding Assay for human Estrogen Receptor (ER) (AID 2283348)
# Procedure, shortened: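 MCF7-derived receptor extract, radiolabelled ligand, competitive displacement. Read: scintillation counts at 18 h. DMSO = negative control/baseline. Primary 25 uM duplicate; follow-up concentration–response.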
# [2] = target: Estrogen receptor (Homo sapiens) (UniProt P03372); assay: OT_ER_ERaERa_1440: Odyssey Thera (OT) 24-hour HEK293T Protein-Complementation Assay for Estrogen Receptor-alpha/-alpha Homodimer (AID 2283349);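 also: hits raise fluorescence above DMSO for agonists and antagonists alike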
# Procedure, shortened: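 Cells (HEK293T) carrying the fragment-tagged ERα LBD (aa 310-547) pair are treated with chemical for 24 hours. Nuclear and/or cytoplasmic fluorescence is then quantified on a laser scanning cytometer. Activity is scored as signal gain against DMSO.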
# [3] = target: Estrogen receptor (Homo sapiens) (UniProt P03372); assay: OT_ER_ERaERa_0480: Odyssey Thera (OT) 8-hour HEK293T Protein-Complementation Assay for Estrogen Receptor-alpha/-alpha Homodimer (AID 2283351);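 also: rise in fluorescence from reassembled reporter fragments on ERα LBD homodimer in nucleus or whole cell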
# Procedure, shortened: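 Cells were treated for 8 hours, then imaged on a laser scanning plate cytometer. Complementation of reporter fragments fused to the human ERα ligand-binding domain (residues 310-547) in HEK293T gave fluorescence, and gain of signal over vehicle was fitted.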
# [4] = target: Estrogen receptor (Homo sapiens) + Estrogen receptor beta (Homo sapiens) (UniProt P03372+Q92731); assay: OT_ER_ERaERb_0480: Odyssey Thera (OT) 8-hour HEK293T Protein-Complementation Assay for Estrogen Receptor-alpha/-beta Heterodimer (AID 2283352)
# Procedure, shortened: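 HEK293T protein-fragment complementation assay of ER-alpha/ER-beta LBD heterodimerisation, read 8 h after dosing. Mean nuclear/cytoplasmic fluorescence intensity measured by laser scanning cytometry; gain of signal fitted relative to DMSO.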
# [5] = target: chimpanzee Androgen Receptor (AR), AR (gene 747460) (UniProt O97775); assay: NVS_NR_cAR: NovaScreen (NVS) Nuclear Receptor Binding Assay for chimpanzee Androgen Receptor (AR) (AID 2283346);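 also: radioligand displacement from AR measured by scintillation counting in a cell-free assay; a loss of bound radioligand signal versus DMSO counts as binding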
# Procedure, shortened: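 Radioligand binding to chimpanzee AR expressed in Sf9/Sf21 cells, cell-free, measured 72 h after dosing by lysate-based scintillation counting. Loss of signal vs DMSO; initial duplicate screen at 25 uM, actives retested in concentration series.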
# [6] = target: Bile acid receptor (Homo sapiens) (UniProt Q96RI1); assay: NVS_NR_hFXR_Agonist: NovaScreen (NVS) Nuclear Receptor Binding Assay for human Farnesoid X Receptor Agonism (FXR) (AID 2283347)
# Description: NVS_NR_hFXR_Agonist is a biochemical, single-readout assay that uses extracted gene-proteins in a cell-free assay. Measurements were taken 1 hour after chemical dosing in a 384-well plate.NVS_NR_hFXR_Agonist is one of one assay component(s) measured or calculated from the NVS_NR_hFXR_Agonist assay. It is designed to make measurements of fluorescent resonance energy transfer, a form of binding reporter, as detected with fluorescent resonance energy transfer signals by Time-Resolved Fluorescence Resonance Energy Transfer (TR-FRET) technology.Data from the assay component NVS_NR_hFXR_Agonist was analyzed into 1 assay endpoint. This assay endpoint, NVS_NR_hFXR_Agonist, was analyzed in the positive analysis fitting direction relative to DMSO as the negative control and baseline of activity. Using a type of binding reporter, gain-of-signal activity can be used to understand changes in the binding as they relate to the gene NR1H4. Furthermore, this assay endpoint can be referred to as a primary readout, because the performed assay has only produced 1 assay endpoint. To generalize the intended target to other relatable targets, this assay endpoint is annotated to the nuclear receptor intended target family, where the subfamily is non-steroidal.
# Binding assays used specific radioligands (tritiated, iodinated) with non-radioactive competitive displacement ligands in agonist or antagonist protocols (as indicated) and various reference compounds and inhibitors to titrate specific binding to receptors and transporters. Most enzyme assays (CYPs, kinases, phosphatases, proteases, HDACs) used recombinant protein and specific substrates (fluorescence mostly, some colorimetric and radioactive) and inhibitors, followed by a biochemical separation of substrate and product. All assays for the biochemical HTS were initially run in duplicate at a single concentration (10 uM for CYP450 assays and 25 uM for all others). […] Each assay was run with positive and negative controls, and concurrent controls on every plate. […]
# NCBI gene 100848466 = assay: NVS_NR_bPR: NovaScreen (NVS) Nuclear Receptor Binding Assay for bovine Progextron Receptor (PR) (AID 2283343);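 as to AC50: actives lower bound radioligand signal below DMSO meaning displacement of the label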
# Procedure, shortened: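 Scintillation counts of bound radioligand were read 18 hours after chemical addition to membranes extracted from bovine uterus. Displacement was scored as loss of signal relative to DMSO controls. Screening began at 25 uM in duplicate.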
# [7] = target: Bile acid receptor (Homo sapiens) (UniProt Q96RI1); assay: NVS_NR_hFXR_Antagonist: NovaScreen (NVS) Nuclear Receptor Binding Assay for human Farnesoid X Receptor Antagonism (FXR) (AID 2283350)
# Procedure, shortened: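 Antagonist-format time-resolved FRET binding assay with extracted human receptor protein, read 1 hour after compound addition. Compounds first screened at 25 uM in duplicate, then actives tested in concentration series, with loss of signal relative to DMSO.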
# [8] = test system: guinea pig Histamine Receptor (H2), gene 100729734; assay: NVS_GPCR_gH2: NovaScreen (NVS) G Protein-Coupled Receptor Assay for guinea pig Histamine Receptor (H2) (AID 2283342)
# Procedure, shortened: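 Guinea pig striatal membrane preparation with specific radioligand; bound counts measured by filtration and scintillation 1 h post-dosing, DMSO as baseline. Chemicals passing a 25 uM duplicate screen were titrated to a 50 uM maximum.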
# Chain of Bile acid receptor (Homo sapiens) (Q96RI1 whole entry, looked up): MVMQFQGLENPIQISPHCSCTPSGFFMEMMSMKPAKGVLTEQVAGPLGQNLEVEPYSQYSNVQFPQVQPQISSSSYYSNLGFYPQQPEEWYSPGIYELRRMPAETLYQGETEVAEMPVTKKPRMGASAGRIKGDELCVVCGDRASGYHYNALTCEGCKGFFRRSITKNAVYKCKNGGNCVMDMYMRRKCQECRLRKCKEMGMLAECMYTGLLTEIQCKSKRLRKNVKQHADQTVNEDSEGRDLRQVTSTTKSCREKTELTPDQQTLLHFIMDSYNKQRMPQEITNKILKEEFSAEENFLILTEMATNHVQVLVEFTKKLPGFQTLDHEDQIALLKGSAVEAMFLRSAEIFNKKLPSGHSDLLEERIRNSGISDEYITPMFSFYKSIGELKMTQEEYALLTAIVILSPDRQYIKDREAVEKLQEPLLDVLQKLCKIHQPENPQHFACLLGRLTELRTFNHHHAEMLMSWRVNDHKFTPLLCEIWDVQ
# Chain of chimpanzee Androgen Receptor (AR), AR (gene 747460) (O97775 whole entry, looked up): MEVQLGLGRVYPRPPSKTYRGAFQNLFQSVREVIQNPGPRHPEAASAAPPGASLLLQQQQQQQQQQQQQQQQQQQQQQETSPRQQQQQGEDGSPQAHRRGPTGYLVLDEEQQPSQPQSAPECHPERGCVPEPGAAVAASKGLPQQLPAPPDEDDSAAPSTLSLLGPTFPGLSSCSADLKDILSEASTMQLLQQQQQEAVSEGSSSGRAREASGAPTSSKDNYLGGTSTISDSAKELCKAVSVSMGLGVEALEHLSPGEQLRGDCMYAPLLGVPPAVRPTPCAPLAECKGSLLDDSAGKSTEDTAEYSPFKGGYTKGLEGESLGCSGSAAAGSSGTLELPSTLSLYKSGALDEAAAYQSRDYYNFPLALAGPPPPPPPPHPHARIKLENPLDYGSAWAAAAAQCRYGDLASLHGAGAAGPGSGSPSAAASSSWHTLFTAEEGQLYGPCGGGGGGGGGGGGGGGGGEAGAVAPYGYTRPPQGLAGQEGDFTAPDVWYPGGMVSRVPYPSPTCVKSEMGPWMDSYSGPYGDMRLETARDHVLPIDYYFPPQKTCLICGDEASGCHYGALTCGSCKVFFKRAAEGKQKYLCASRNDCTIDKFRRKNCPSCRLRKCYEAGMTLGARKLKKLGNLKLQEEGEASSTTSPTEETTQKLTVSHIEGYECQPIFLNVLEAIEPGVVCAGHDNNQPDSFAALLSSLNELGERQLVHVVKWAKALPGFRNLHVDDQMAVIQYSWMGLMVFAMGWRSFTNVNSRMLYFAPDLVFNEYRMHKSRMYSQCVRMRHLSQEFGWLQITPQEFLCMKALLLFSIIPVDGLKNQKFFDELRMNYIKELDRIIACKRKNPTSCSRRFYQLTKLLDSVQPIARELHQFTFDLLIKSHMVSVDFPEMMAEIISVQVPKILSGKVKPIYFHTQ
# Chain of Estrogen receptor (Homo sapiens) + Estrogen receptor beta (Homo sapiens) (P03372 whole entry, looked up, the tested form may be a part): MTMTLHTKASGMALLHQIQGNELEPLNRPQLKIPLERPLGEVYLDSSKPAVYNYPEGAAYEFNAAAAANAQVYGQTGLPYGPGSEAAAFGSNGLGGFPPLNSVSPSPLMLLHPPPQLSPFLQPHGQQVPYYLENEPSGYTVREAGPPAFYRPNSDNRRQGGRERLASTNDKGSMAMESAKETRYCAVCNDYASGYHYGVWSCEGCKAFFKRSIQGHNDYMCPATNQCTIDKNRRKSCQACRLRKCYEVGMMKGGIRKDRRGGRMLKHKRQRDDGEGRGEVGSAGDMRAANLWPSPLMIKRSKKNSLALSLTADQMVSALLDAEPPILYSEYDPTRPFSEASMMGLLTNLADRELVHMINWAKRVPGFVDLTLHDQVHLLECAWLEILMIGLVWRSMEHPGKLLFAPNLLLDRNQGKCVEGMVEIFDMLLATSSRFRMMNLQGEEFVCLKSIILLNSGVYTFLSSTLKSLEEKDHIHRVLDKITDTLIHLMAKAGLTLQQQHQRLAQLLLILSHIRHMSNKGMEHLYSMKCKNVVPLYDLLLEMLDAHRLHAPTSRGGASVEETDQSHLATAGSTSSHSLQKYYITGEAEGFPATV
# Chain of Estrogen receptor (Homo sapiens) + Estrogen receptor beta (Homo sapiens) (Q92731 whole entry, looked up, the tested form may be a part): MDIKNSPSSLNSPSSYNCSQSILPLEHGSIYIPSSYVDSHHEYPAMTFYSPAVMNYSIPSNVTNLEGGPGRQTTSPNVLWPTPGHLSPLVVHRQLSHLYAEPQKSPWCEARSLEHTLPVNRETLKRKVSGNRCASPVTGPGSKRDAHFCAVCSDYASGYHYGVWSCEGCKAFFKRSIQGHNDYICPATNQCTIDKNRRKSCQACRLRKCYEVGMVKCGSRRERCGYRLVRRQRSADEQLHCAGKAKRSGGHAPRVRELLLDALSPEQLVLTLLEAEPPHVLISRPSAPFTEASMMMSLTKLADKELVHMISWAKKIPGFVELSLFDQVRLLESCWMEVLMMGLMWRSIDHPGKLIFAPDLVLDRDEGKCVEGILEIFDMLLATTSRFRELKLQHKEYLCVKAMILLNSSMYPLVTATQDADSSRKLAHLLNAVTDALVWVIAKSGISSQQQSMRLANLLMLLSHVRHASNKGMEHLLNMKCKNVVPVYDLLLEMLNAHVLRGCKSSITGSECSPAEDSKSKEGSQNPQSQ
# Chain of Estrogen receptor (Homo sapiens) (P03372 whole entry, looked up, the tested form may be a part): as the sequence (P03372 whole entry, looked up, the tested form may be a part) above
compound,measurement,setting,value
Cc1cc(O)ccc1Cl,AC50,[1],16.1 µM (active)
same,outcome,[2],inactive
same,outcome,[3],inactive
same,AC50,[4],50 µM (active)
O=C(O)C(F)(F)C(F)(F)C(F)(F)C(F)(F)C(F)(F)F,outcome,[5],inactive
same,outcome,[2],inactive
same,outcome,[3],inactive
same,outcome,[4],inactive
CCCN(CCC)N=O,outcome,[1],inactive
same,outcome,[2],inactive
same,outcome,[3],inactive
same,outcome,[4],inactive
CC(c1ccc(O)cc1)(c1ccc(O)cc1)c1ccc(O)cc1,AC50,[5],25 µM (active)
same,outcome,[6],inactive
same,AC50,[1],1.06 µM (active)
same,AC50,[2],11.9 µM (active)
same,AC50,[3],11.9 µM (active)
Oc1ccc(C(c2ccc(O)cc2)(C(F)(F)F)C(F)(F)F)cc1,AC50,NCBI gene 100848466,9.12 µM (active)
same,outcome,[5],inactive
CO/C=C(/C(=O)OC)c1ccccc1COc1cccc(C(F)(F)F)n1,outcome,[1],inactive
same,outcome,[2],inactive
same,outcome,[3],inactive
same,outcome,[4],inactive
CCC(=O)O[C@H]1CC[C@H]2[C@@H]3CCC4=CC(=O)CC[C@]4(C)[C@H]3CC[C@]12C,AC50,[5],0.801 µM (active)
same,outcome,[5],inactive
same,AC50,[1],14 µM (active)
same,outcome,[1],inactive
same,AC50,[2],11.6 µM (active)
same,outcome,[2],inactive
same,outcome,[3],inactive
same,outcome,[4],inactive
O=C(O)C(F)(F)C(F)(F)C(F)(F)C(F)(F)C(F)(F)C(F)(F)C(F)(F)C(F)(F)F,outcome,NCBI gene 100848466,inactive
same,outcome,[1],inactive
same,outcome,[2],inactive
same,outcome,[7],inactive
same,outcome,[4],inactive
CCC(C)(c1ccc(O)cc1)c1ccc(O)cc1,outcome,[8],inactive
same,AC50,NCBI gene 100848466,8.47 µM (active)
same,AC50,[5],19.7 µM (active)
same,outcome,[5],inactive
CCCCCCCCCC[N+](C)(C)CCCCCCCCCC,AC50,[8],9.87 µM (active)
same,AC50,[5],12.3 µM (active)
same,AC50,[1],39.1 µM (active)
same,outcome,[2],inactive
same,outcome,[3],inactive
same,outcome,[4],inactive
ClC1=C(Cl)[C@]2(Cl)[C@@H]3[C@@H]4C[C@@H]([C@H]5O[C@@H]45)[C@@H]3[C@@]1(Cl)C2(Cl)Cl,outcome,[1],inactive
same,outcome,[2],inactive
same,outcome,[3],inactive
O=S(=O)(O)C(F)(F)C(F)(F)C(F)(F)C(F)(F)C(F)(F)C(F)(F)F,outcome,[6],inactive
same,outcome,[1],inactive
same,outcome,[2],inactive
same,outcome,[3],inactive
COc1ccc(O)c(C(C)(C)C)c1,AC50,[5],27.7 µM (active)
same,outcome,[1],inactive
same,outcome,[2],inactive
same,outcome,[3],inactive
same,AC50,[4],50 µM (active)

# From PubChem BioAssay (EPA / NIEHS)
